The text below walks through data of PubChem BioAssay (EPA / NIEHS).

SMILES strings stand for the structures. Inconclusive results are not listed. The source made the active and inactive calls. How the source made its calls: active means hit-call score of the fitted dose curve at least 0.9, where 1 is the maximum; inconclusive means response in the unintended direction; inactive means score below 0.9.

Glucocorticoid receptor (Homo sapiens), sequence (P04150 whole entry, looked up): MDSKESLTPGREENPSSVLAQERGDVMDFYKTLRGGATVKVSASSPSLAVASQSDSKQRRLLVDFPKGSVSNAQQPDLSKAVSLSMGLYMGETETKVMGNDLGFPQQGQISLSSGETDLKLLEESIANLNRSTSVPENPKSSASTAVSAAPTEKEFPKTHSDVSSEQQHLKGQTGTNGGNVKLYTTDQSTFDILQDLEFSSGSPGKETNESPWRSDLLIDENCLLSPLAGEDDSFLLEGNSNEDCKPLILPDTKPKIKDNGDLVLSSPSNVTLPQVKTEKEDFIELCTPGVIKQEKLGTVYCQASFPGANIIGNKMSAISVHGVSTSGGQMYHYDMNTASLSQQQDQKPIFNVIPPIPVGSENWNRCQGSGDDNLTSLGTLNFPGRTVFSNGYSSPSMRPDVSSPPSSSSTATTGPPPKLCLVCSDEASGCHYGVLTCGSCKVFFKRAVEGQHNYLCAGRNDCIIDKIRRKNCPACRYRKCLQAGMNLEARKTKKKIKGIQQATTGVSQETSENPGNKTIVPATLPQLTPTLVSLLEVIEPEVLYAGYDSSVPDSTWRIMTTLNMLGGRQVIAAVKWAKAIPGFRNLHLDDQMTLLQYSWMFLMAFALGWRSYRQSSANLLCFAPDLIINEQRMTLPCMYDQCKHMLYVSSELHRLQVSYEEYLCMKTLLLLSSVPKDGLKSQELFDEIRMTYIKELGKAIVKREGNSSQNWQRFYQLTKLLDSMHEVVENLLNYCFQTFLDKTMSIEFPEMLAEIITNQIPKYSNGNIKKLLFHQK

The test concerns the target Glucocorticoid receptor (Homo sapiens) (UniProt P04150). Nature of the test: ATG_GR_TRANS: Attagene TRANS-FACTORIAL HepG2 Assay for human Glucocorticoid Receptor (GR) (AID 2282978).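 Further: activators score as hits since higher reporter transcript over DMSO is fitted.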 As to conditions: HepG2 Attagene TRANS GR reporter, mRNA transcription. How it is done: ATG_TRANS is a cell-based, multiplexed-readout assay that uses HepG2, a human liver cell line, with measurements taken at 24 hours after chemical dosing in a 24-well plate.ATG_GR_TRANS is one of 30 assay component(s) measured or calculated from the ATG_TRANS assay. It is designed to make measurements of mRNA induction, a form of inducible reporter, as detected with fluorescence intensity signals by Reverse transcription polymerase chain reaction (RT-PCR) and Capillary electrophoresis technology.Data from the assay component ATG_GR_TRANS was analyzed into 1 assay endpoint. This assay endpoint, ATG_GR_TRANS, was analyzed in the positive analysis fitting direction relative to DMSO as the negative control and baseline of activity. Using a type of inducible reporter, measures of mRNA for gain-of-signal activity can be used to understand the reporter gene at the transcription factor-level as they relate to the gene NR3C1. Furthermore, this assay endpoint can be referred to as a primary readout, because this assay has produced multiple assay endpoints where this one serves a reporter gene function. To generalize the intended target to other relatable targets, this assay endpoint is annotated to the nuclear receptor intended target family, where the subfamily is steroidal.
Human liver HepG2 cells are transiently transfected with multiple reporter transcription units (MRTUs) in 6-well plates using FuGene 6 reagent (Roche; 3 ml FuGene/1 mg DNA). The MRTU constructs are regulated by a cis-regulating element (promoter). […] A major difference between the CIS and TRANS system is that in CIS activities of endogenous TFs are measured, whereas the TRANS assay evaluates changes in activities of exogenous, chimeric NR-Gal4 proteins. […] At the end of 24 hour incubation, total RNA was isolated using TriZol reagent (Invitrogen). The isolated RNA is then reverse-transcribed using oligo(dT) primer and Mo-MLV reverse transcriptase (Invitrogen) with DNAse I (Ambion) treatment for 30 min. The one-tenth of the produced cDNA was amplified by PCR using Taq DNA polymerase (Invitrogen) and two reporter sequence-specific primers. The PCR products were fluorescently labeled by primer extension with 6-arboxyfluorescein (6-FAM) 5'-labeled reporter sequence-specific primer (2 min at 95 C, 20 s at 68 C and 10 min at 72 C) and these products were digested with 5U of HpaI (New England Biolabs) for 2h at 37 C. The fragments were purified using Qiaquick PCR columns (Qiagen), analyzed on an ABI 3130xL genetic analyzer (Applied Biosystems) with peak positions identified by using a set of X-rhodamine (ROX)-labeled MapMarker1000 molecular weight standards (BioVentures). The raw capillary electrophoresis data was processed using Attagraph software (Attagene).
Take `FC(F)(F)C(F)(F)C(F)(F)C(F)(F)CCI`: the molecule was called inactive.

Turning to `C#C[C@]1(O)CC[C@H]2[C@@H]3CCc4cc(OC)ccc4[C@H]3CC[C@@]21C`, the molecule was called inactive.

For `O=C(O)C(F)(F)C(F)(F)C(F)(F)F`, the molecule was called inactive.

In the case of `OCCCC(F)(F)C(F)(F)C(F)(F)F`, the outcome was inactive.

As for `Nc1cc(Cl)c(N)c(Cl)c1`, the call was inactive.

Turning to `CN(C)Cc1ccccc1O`, the molecule was classed as inactive.

As to `C=C(C)C(=O)OCC(F)(F)C(F)(F)C(F)(F)C(F)(F)C(F)(F)C(F)(F)C(F)(F)F`, the outcome was inactive.

Regarding `Cc1cccc(N(C)C)c1`, the call was inactive.

Turning to `CCO[Si](CCC(F)(F)C(F)(F)C(F)(F)C(F)(F)C(F)(F)C(F)(F)F)(OCC)OCC`, the call was inactive.

As to `C=CC(F)(F)C(F)(F)C(F)(F)C(F)(F)C(F)(F)C(F)(F)C(F)(F)C(F)(F)C=C`, the molecule was called inactive.

For the molecule `NC(=O)C(F)(F)C(F)(F)C(F)(F)C(F)(F)F`, the outcome was inactive.

As for `FC(F)(F)C(F)(F)C(F)(F)C(F)(F)C(F)(F)C(F)(F)C(F)(F)Br`, the molecule was classed as inactive.

Consider `O=C(O)C=C(C(F)(F)F)C(F)(F)F`, for which the call was inactive.

As to `O=C(O)C(F)(F)C(F)(F)OC(F)(F)F`, the molecule was classed as inactive.

As to `O=C(O)C(F)(F)C(F)(F)C(F)F`, the molecule was called inactive.

`COC(OC(C)=O)c1ccccc1` (stereo not given): the result was inactive.

For `FC(F)(F)C(F)(F)C(F)(F)C(F)(F)C(F)(F)C(F)(F)CC1CO1` (stereo not given), the molecule was classed as inactive.

In the case of `C=CC(F)(F)C(F)(F)C(F)(F)C(F)(F)C(F)(F)C(F)(F)C(F)(F)C(F)(F)F`, the result was inactive.

In the case of `FC1CC(F)(F)C(F)(F)C1(F)F` (stereo not given), the molecule was called inactive.

As for `OCC(F)(F)C(F)(F)C(F)(F)C(F)F`, the molecule was classed as inactive.

For `O=C(Cl)C(F)(F)C(F)(F)C(F)(F)C(F)(F)C(F)(F)C(F)(F)C(F)(F)C(F)(F)F`, the molecule was classed as inactive.

For `Cc1cc(C)cc(O)c1`, the call was inactive.

For `CC/C=C\CCOC(=O)c1ccccc1`, the molecule was called inactive.

`O=S(=O)(OCC(F)F)C(F)(F)F`: the molecule was called inactive.

Consider `O=C(OCCOCCOCCOC(=O)c1ccccc1)c1ccccc1`, for which the outcome was inactive.

Regarding `CCc1ccc(C(c2ccc(CC)cc2)C(Cl)Cl)cc1`, the result was inactive.

As for `O=S(=O)(OCCOC(F)(F)F)C(F)(F)F`, the call was inactive.

In the case of `Nc1ccc(Oc2cccc(Oc3ccc(N)cc3)c2)cc1`, the call was inactive.

With `CO[Si](OC)(c1ccccc1)c1ccccc1`, the call was inactive.

For `CC(Cc1ccc(O)c(O)c1)C(C)Cc1ccc(O)c(O)c1` (stereo not given), the outcome was inactive.

`O=C(O)C(F)(F)C(F)(F)C(F)(F)C(F)(F)F`: the outcome was inactive.

Consider `C=CC/C=C/C/C=C/C/C=C/C`, for which the call was inactive.

Regarding `CCN(CC)c1ccc2c(C)cc(=O)oc2c1`, the call was inactive.

On to `CC(C)(C)C(=O)CC(=O)C(F)(F)C(F)(F)C(F)(F)F`, for which the result was inactive.

Take `O=C(O)C(F)(F)C(F)(F)F`: the result was inactive.

Consider `Cc1ccc(S(=O)(=O)NCl)cc1`, for which the molecule was called inactive.

For the molecule `O=C(O)C(F)(OC(F)(F)C(F)(OC(F)(F)C(F)(F)C(F)(F)F)C(F)(F)F)C(F)(F)F` (stereo not given), the result was inactive.

As for `O=S(=O)(O)C(F)(F)C(F)(F)C(F)(F)C(F)(F)C(F)(F)C(F)(F)C(F)(F)F`, the molecule was classed as inactive.

`FC(F)(F)C(F)(F)C(F)(F)C(F)(F)C(F)(F)CCI`: the result was inactive.

`Nc1ccc(S(=O)(=O)Nc2nccs2)cc1`: the result was inactive.
